About 450 (0.46%) of roughly 97,000 compounds were called active. Rule as the data show it: active = activation above about 16%; inactive = the rest. Shown is part of a subset that was picked to be rich in actives.
The compounds below were run against Sphingosine 1-phosphate receptor 2 (Homo sapiens) (UniProt O95136) (assay: S1P2 receptor agonists, primary screen, cell-based (AID 729;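 also: 0% = vehicle low control and 100% = maximal reference agonist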)). Conditions: S1P2-expressing cell line, agonist reporter read-out; at 4.5 µM; hits give high values.
Chain of Sphingosine 1-phosphate receptor 2 (Homo sapiens) (O95136 whole entry, looked up): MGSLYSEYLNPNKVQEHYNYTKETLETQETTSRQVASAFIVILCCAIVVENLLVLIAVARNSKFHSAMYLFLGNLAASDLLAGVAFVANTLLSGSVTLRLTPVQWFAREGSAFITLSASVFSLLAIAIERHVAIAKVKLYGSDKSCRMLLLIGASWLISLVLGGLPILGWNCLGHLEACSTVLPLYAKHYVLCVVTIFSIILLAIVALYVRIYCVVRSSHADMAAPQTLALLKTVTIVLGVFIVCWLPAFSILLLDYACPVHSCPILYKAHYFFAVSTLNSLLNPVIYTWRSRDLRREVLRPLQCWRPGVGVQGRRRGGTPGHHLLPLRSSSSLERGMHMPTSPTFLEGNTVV

SMILES | activation
CC(=O)C1=C(C)NC(C)=C(C(C)=O)C1c1cn(-c2ccccc2)nc1-c1cccs1 | -8.95% (inactive)
CCOC(=O)c1cnc(SCC(=O)Nc2ccccc2C(=O)OC)nc1N | 1.96% (inactive)
Cc1cc(C(=O)OCC(=O)Nc2ccc(F)c(F)c2)c(C)o1 | -1.12% (inactive)
COC(=O)c1cc(OC)c(OC)cc1NC(=O)CSc1ccc(C)cc1 | -4.04% (inactive)
COc1ccc(C(=O)/C=C/Nc2ccccn2)cc1 | 1.74% (inactive)
CCOC(=O)C(C)Sc1nc2ccccc2c(=O)n1CC1CCCCC1 (stereo not drawn) | 1.92% (inactive)
Cc1ccc(-c2nnc(C)c(N3CC(C)OC(C)C3)n2)cc1 (stereo not drawn) | -6.7% (inactive)
Cc1c(CCO)c(=O)[nH]n1C(=O)c1c(F)cccc1F | -3.16% (inactive)
CCCCNC(=O)C1CCCN(S(=O)(=O)c2ccc(S(=O)(=O)NCC(C)C)cc2)C1 (stereo not drawn) | -2.41% (inactive)
Cc1nc(C)c(C(=O)N(c2ccc(C)c(C)c2)C(C(=O)NCc2ccco2)c2ccccc2)s1 (stereo not drawn) | -5.57% (inactive)
CCc1nc(Nc2ccc3nccnc3c2)c2oc3ccccc3c2n1 | 46.5% (active)
O=C(CN1CCSCC1)N/N=C/c1ccc(F)cc1F | -0.59% (inactive)
CN(C)CCCn1c(N)c(C#N)c2nc(C#N)c(C#N)nc21 | 12.8% (inactive)
Cc1cc(C)n(-c2nc(O)cc(=O)[nH]2)n1 | -4.33% (inactive)
COc1ccc(-c2nnc(SCc3cccnc3)o2)cc1 | -3.86% (inactive)
O=C(CO/N=C/c1ccccc1O)NNC(=O)c1ccccc1Cl | -5.77% (inactive)
N#C/C(=C/c1ccc(Cl)cc1)NC(=O)c1ccccc1 | -4.04% (inactive)
Cc1cc(C)c(S(=O)(=O)NCC2CCC(C(=O)NCc3ccc4c(c3)OCO4)CC2)c(C)c1 (stereo not drawn) | -5.15% (inactive)
CC(C)C(C)NC(=O)COc1ncnc2ccccc12 (stereo not drawn) | -3.57% (inactive)
c1ccc2c(-c3nn4nnnc4c4ccccc34)cccc2c1 | -3.13% (inactive)
CC(CN1CCOCC1)c1ccccc1 (stereo not drawn) | -0.64% (inactive)
O=c1[nH]c(-c2cccs2)nc2ccccc12 | 71.4% (active)
COc1ccccc1Nc1ncnc2c1oc1ccccc12 | -9.1% (inactive)
COc1ccccc1CCNC(=O)c1cnccn1 | -1.07% (inactive)
CCCC1(C(=O)OCC)NC(c2ccc(N(C)C)cc2)C2C(=O)N(c3ccc4c(c3)OCCO4)C(=O)C21 (stereo not drawn) | -0.77% (inactive)

SMILES | activation
COc1cc(C(O)c2nc3ccccc3n2C)cc(OC)c1OC (stereo not drawn) | -6.52% (inactive)
COc1ccccc1/C=C/C1=NC(=C\N(C)C)/C(=O)O1 | 3.03% (inactive)
Cc1nnc(SCCCn2c(N3CCCCC3)nc3c2c(=O)[nH]c(=O)n3C)s1 | -7% (inactive)
Cc1ccc(-n2c(SCC(=O)Nc3ccc4c(c3)OCO4)nnc2-c2ccccn2)cc1 | -1.29% (inactive)
CCOC(=O)c1nnn(-c2nonc2-n2cccc2)c1CN1CCOCC1 | -2.91% (inactive)
CCOc1nc(NCCN2CCOCC2)nc(Nc2ccc(C)cc2)n1 | -6.53% (inactive)
OC(C#CCN1CCOCC1)(c1ccccc1)C1CCCCC1 (stereo not drawn) | -4.7% (inactive)
Cc1ccccc1CSCCNC(=O)c1ccc(Cl)c(S(=O)(=O)N2CCOCC2)c1 | -6.39% (inactive)
COc1ccc(Cc2nnc(SCC(=O)c3cccc([N+](=O)[O-])c3)n2C)cc1 | -3.41% (inactive)
O=C1CCCc2c1nc(-c1cccc(Cl)c1)n2O | -8.02% (inactive)
COCCNC(=O)Cn1cc(C(=O)c2cccs2)c2ccccc21 | -4.41% (inactive)
CC12CN3CC(C)(CN(C1)C3c1ccc(Cl)cc1Cl)C2=O (stereo not drawn) | -3.81% (inactive)
O=C(Cn1cnc2ccccc2c1=O)NCC1COc2ccccc2O1 (stereo not drawn) | -3.16% (inactive)
C=CCn1c(N)c(C(=O)OCC(C)C)c2nc3ccccc3nc21 | -4.83% (inactive)
COc1ccc(N(CCC#N)S(=O)(=O)c2ccc(Cl)cc2)cc1 | -1.5% (inactive)
CNC(=O)c1csc(-c2ccccc2)n1 | -5.56% (inactive)
O=C(Nc1ccccc1Cl)N1CCN(c2ccc3nncn3n2)CC1 | -1.47% (inactive)
N#CCSc1nc2c(c(=O)n1Cc1ccccc1)C1(CCCC1)Cc1ccccc1-2 | -7.66% (inactive)
Cc1ccc(-n2ccc(=O)c(C(=O)O)n2)cc1 | -0.77% (inactive)
Cc1cccc(C)c1NC1=NC(=S)N(c2ccc(N(C)C)cc2)C1(C)C | -9.2% (inactive)
Cc1nc2ccccc2cc1O | -0.52% (inactive)
O=C(COc1ccc2c(C(F)(F)F)cc(=O)oc2c1)Nc1ccc2c(c1)OCCO2 | -0.82% (inactive)
Fc1ccc(CNc2nc3ccccc3n3nnnc23)cc1 | -7.16% (inactive)
CCCc1nc2oc3c(OCC)ncnc3c2c2c1COC(C)(C)C2 | -0.19% (inactive)
COc1ccccc1N1CC(C(=O)Nc2ccc(S(=O)(=O)N3CCOCC3)cc2)CC1=O (stereo not drawn) | -6.57% (inactive)

SMILES | activation
O=C(NCCc1ccccc1)c1ccc(NC2=NC3CS(=O)(=O)CC3S2)cc1 (stereo not drawn) | 0.04% (inactive)
C=CCO/N=C(\C)c1c(O)c(C)c(-c2ccccc2)n(-c2ccccc2)c1=O | -3% (inactive)
CCOc1c2ccc(C(=O)NCc3ccc4c(c3)OCO4)cc2nn1C | -2.43% (inactive)
O=C(O)COc1ccc(-c2nccc(-c3cccs3)n2)cc1 | -4.12% (inactive)
O=C(NCc1ccc(Cl)cc1)c1cc(=O)nc2sc(-c3ccccc3)nn12 | -3.55% (inactive)
CNc1nc(SC)nc(N(C#N)CC(=O)OC)n1 | -6.48% (inactive)
Cc1ccc(S(=O)(=O)N2CCN(S(=O)(=O)N3CCOCC3)CC2)cc1 | -6.81% (inactive)
CSc1nc2ccccc2cc1/C=C(\C#N)c1ccc(Cl)cc1Cl | 19.8% (active)
Cc1ccc(C2C(C#N)C(C#N)N3CCCN23)cc1 (stereo not drawn) | -4.89% (inactive)
C/C(=N\NS(=O)(=O)c1cccc([N+](=O)[O-])c1)c1cc2ccccc2o1 | -4.08% (inactive)
CN(C)S(=O)(=O)c1ccc(N2CCCC2)c(C(=O)NCc2ccccc2)c1 | -3.61% (inactive)
COc1ccc(NC(=O)COC(=O)Cn2c(C)nc3ccccc32)cc1OC | -6.15% (inactive)
CN1C(=O)C(CC(N)=O)N(NC(=O)c2ccc(Cl)cc2)C1=S (stereo not drawn) | -7.47% (inactive)
CN(c1cccc(NC(=O)Nc2ccc(Cl)cc2)c1)S(C)(=O)=O | -3.59% (inactive)
Nc1c(-c2ccc(F)cc2)cnn1C1CCS(=O)(=O)C1 (stereo not drawn) | -4.76% (inactive)
COCCOC(=O)C1=C(C)Nc2nc(C)nn2C1c1ccccc1 (stereo not drawn) | 0.76% (inactive)
Cc1sc(NC(=O)C2C3CCC(O3)C2C(=O)O)c(C(=O)OC(C)C)c1-c1ccc(Cl)cc1 (stereo not drawn) | -9.04% (inactive)
COc1ccccc1C(c1nnnn1C(C)(C)C)N1CCN(Cc2ccccc2)CC1 (stereo not drawn) | -7.69% (inactive)
O=C(Cc1ccc2c(c1)CCCC2)Nc1ccccc1Cl | -3.38% (inactive)
N/C(=N\OC(=O)CCC1CCCCC1)c1ccccn1 | -3.14% (inactive)
CCN(CC)c1nc(-c2ccccc2)cc(C(F)(F)F)c1C#N | 23.9% (active)
C=CCn1c2ccccc2c2nnc(SC(CC)C(=O)Nc3nc(C)c(C(=O)OCC)s3)nc21 (stereo not drawn) | 21.9% (active)
Cc1nc(NC(=O)c2cccc(Cl)c2)sc1-c1csc(Nc2cccc(Cl)c2)n1 | -10.8% (inactive)
COc1ccc2c(c1OC)C(=O)c1ccccc1C2=O | -4.98% (inactive)
COc1ccc(CCNC(=O)CN(c2ccccc2)S(C)(=O)=O)cc1OC | -5.51% (inactive)

SMILES | activation
CCc1nc(C)ccc1OCC(=O)N(CC)CC | -0.52% (inactive)
CCOC(=O)c1nc(Nc2ccc(C(=O)OC)cc2)c2ccccc2n1 | -2.78% (inactive)
CC(C)c1nc(N2CCOCC2)c(C#N)c2c1COC(C)(C)C2 | -3.4% (inactive)
CCc1ccc2c(c1)C1(NN=C(c3ccccc3)S1)C(=O)N2 (stereo not drawn) | -1.92% (inactive)
COc1ccc(C2C(C(C)=O)=C(O)C(=O)N2c2nccs2)cc1 (stereo not drawn) | -0.54% (inactive)
O=C(/C=C/c1ccc(Cl)cc1Cl)NCc1ccco1 | -1.23% (inactive)
Cc1ccc(S(=O)(=O)Nc2nc(C)cc(-n3nc(C)cc3C)n2)cc1 | -3.06% (inactive)
Cn1nnnc1SCC(=O)Nc1ccccc1C(=O)NC1CC1 | -4.5% (inactive)
O=C1CSC(c2cccc(F)c2)N1c1ccc(O)cc1 (stereo not drawn) | -7.24% (inactive)
Nc1nc(Br)c2ccccc2c1-c1ccc(F)cc1 | 4.89% (inactive)
CCCc1nc2sc3c(c2c(=O)n1NC(=O)CCCl)CCCC3 | -7.02% (inactive)
CN(C)CCNC(=O)Nc1cccc(Cl)c1Cl | -3.84% (inactive)
CS(=O)(=O)Nc1ccc(C(=O)N2CCCC2)cc1 | -1.67% (inactive)
CC(C)(C)C(=O)Cn1c(NCCO)nc2ccccc21 | 0.17% (inactive)
CCOC(=O)c1sc(NC(=O)c2ccncc2)nc1C | -5.01% (inactive)
Oc1ccccc1CNc1ncc(Br)cc1Br | -9.29% (inactive)
CC1Cc2ccccc2N1CC(=O)Nc1ccc2c(c1)OC(F)(F)O2 (stereo not drawn) | 2.93% (inactive)
COC(=O)C1=CN(C)C=C(C(=O)OC)C1c1ccc(Cl)cc1Cl | 32.1% (active)
Cc1ccc(C(=O)N2CCCC2)c(F)c1F | -3.27% (inactive)
CC1(C)Cc2c(C#N)c(SCc3nc4ccccc4[nH]3)nc(N3CCOCC3)c2CO1 | 31% (active)
CCCNC(=O)c1c(N)n(-c2ccc(S(N)(=O)=O)cc2)c2nc3ccccc3nc12 | 25.6% (active)
Cc1nc2ccc(C(=O)N3CCN(c4ccccc4)CC3)cc2s1 | -0.32% (inactive)
CCn1cc(C(=O)NCC2COc3ccccc3O2)c2cc(OC)c(OC)cc2c1=O (stereo not drawn) | 19.9% (active)
